# PrP 5UTR inh = inhibition of PrP 5' UTR reporter expression. cell-based PrP 5' UTR mRNA reporter, plate reader. inhibition, % (test concentration not listed). actives 0.35% (n = 340,000). AID 488862, 2010; in the data active means inhibition above about 52%; further: 0 = median of the neutral control wells
# PfHsp40 rescue = rescue of yeast from PfHsp40 toxicity, primary screen, S. cerevisiae, ATP luminescence; S. cerevisiae expressing PfHsp40, growth rescue; growth rescue, % at 12.5 µM; actives 0.68% (n = 340,000); in the data active means growth rescue above about 28%, passing the limit was not always enough;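 further: yeast W303a lacking pdr1 and pdr3 grown in galactose medium; growth measured after three days at 30 °C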
# BJeLR viability = MLPCN primary cell-based screen for lethality selective to Ras in HRASV12 cells. BJeLR (HRASV12) viability, CellTiter-Glo ATP luminescence, 48 h. AID 1554, 2009. actives 0.17% (n = 300,000). inhibition, % (no concentration beside the values); in the data active means inhibition above about 50%
# PriA SSB inh = inhibitors of Klebsiella pneumoniae PriA binding to SSB C-terminal tail, primary screen, biochemical, AlphaScreen | inhibition, % at 33 µM | AlphaScreen SSBct-PriA binding, biotinylated peptide | AID 1272365, 2023 | PriA–SSB C-terminal tail interaction (Klebsiella pneumoniae) | actives 0.6% (n = 430,000); in the data active means inhibition mostly above about 37%, no sharp cut-off; inactive means mostly below about 20%;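 further: plate controls were negative control peptide for no effect and reference peptide for full effect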
# Yp Topo-I inh = Yersinia pestis topoisomerase I inhibitors, primary screen, biochemical, cleavage product accumulation, plate reader, single point; activity, % at 10 µM; actives 0.064% (n = 360,000); AID 504884, 2011; DNA topoisomerase I (Yersinia pestis CO92); Y. pestis Topo-I cleavage product accumulation; in the data active means activity above about 50%, passing the limit was not always enough
# PrPC surface inh = inhibitors of human cell surface prion protein PrPC, primary screen, cell-based, TR-FRET; actives 0.43% (n = 370,000); TR-FRET read-out; inhibition, % at 13.8 µM; AID 720596, 2013; in the data active means inhibition above about 24%; further: 0% = median of the test wells and 100% = reference compound wells
# Numbers without * were called inactive; . = not tested or not shown. Most compounds without a hit are left out; they make up all but 1.7% or so of the library.
SMILES,PrP 5UTR inh,PfHsp40 rescue,BJeLR viability,PriA SSB inh,Yp Topo-I inh,PrPC surface inh
COc1ccc(C(=O)CCC(=O)NCCc2ccccc2F)cc1,-5,0,0,-8,3,-1
COCc1nc(-c2ccccn2)n[nH]1,.,.,.,68*,.,.
Cc1ccc(C)c(NC(=O)CSc2sc3c(O)cc(=O)[nH]c3c2C#N)c1,-2,0,-9,-16,-2,0
Cc1cc(NC(=O)C(=O)NCCN2CCN(c3ccccc3F)CC2)no1,.,.,.,-13,.,.
CC(=O)OC(C)(C)C(=O)NCC1(O)Cc2ccccc2C1,.,.,.,-1,.,.
COc1ccc(NC(=O)Nc2nc3c(s2)CCCC3)cc1,-103,56*,4,13,-13,23
CCCN1CCCc2cc(CCNC(=O)CC(C)C)ccc21,.,.,.,55,.,.
Cc1sc2c(c1C)C(O)=C(C(=O)Nc1ccccc1)S(=O)(=O)N2C,-7,153*,2,-6,4,-1
CCC(C)n1c(-c2cccc(S(=O)(=O)N3CCOCC3)c2)n[nH]c1=S (stereo not given),-15,1,.,4,0,-4
Cc1cc(S(=O)(=O)Nc2ccc(N3CCCC3=O)c(C)c2)ccc1F,.,.,.,-24,.,.
COCC(=O)Oc1c(S(=O)(=O)c2ccc(C)cc2)c(C)nn1-c1ccccc1,-3,157*,2,-1,-1,-1
COc1ccc(S(=O)(=O)Nc2cccc(C(=O)Nc3nnc(C4=COCCO4)o3)c2)cc1,.,.,.,56*,.,.
O=[N+]([O-])c1cccc(NN=Cc2ccc(N3CCOCC3)cc2)c1,.,.,.,52*,.,.
Cc1nc(-n2cccc2)sc1C(=O)N1CCN(CCn2ccnc2-c2ccccc2)CC1,.,.,.,7,.,.
CCOC(=O)C1CCN(C(=O)c2cc3c(=O)n4cccc(C)c4nc3s2)CC1,-11,32*,3,-15,19,0
O=C(CSc1cccc2cccnc12)Nc1cccc([N+](=O)[O-])c1,.,.,.,88*,.,.
CC(=O)Oc1c(S(=O)(=O)c2ccccc2)c(C)nn1C(C)(C)C,-93,0,-10,-6,4,1
CCOc1ccc(-n2nnnc2CNC(=O)c2ccccc2S(C)(=O)=O)cc1,.,.,.,-21,.,.
Oc1c(C(Nc2nccs2)c2ccc(C(F)(F)F)cc2)ccc2cccnc12 (stereo not given),25,84*,23,9,0,17
CC(C)(C)n1ncc2c(=O)n(CCC(=O)N3CCOCC3)cnc21,.,.,.,-3,.,.
CCCN1CCCc2cc(CCNC(=O)CCc3ccc(OC)cc3)ccc21,.,.,.,66*,.,.
Cc1cc(C)c(S(=O)(=O)Nc2ccc3c(c2)CCCN3C(=O)C(C)C)c(C)c1,.,.,.,7,.,.
CC[C@@]1(O)C(=O)OCc2c1cc1n(c2=O)Cc2cc3c(N)cccc3nc2-1,31,0,78*,37,0,10
CCCCn1c(NC(=O)c2ccccc2)c(C#N)c2nc3ccccc3nc21,-26,-1,.,56*,9,-7
O=C(CN1C(=O)/C(=C/c2ccccc2)SC1=S)NNC(=O)c1ccccc1O,-16,-1,-1,-8,-8,-2
SMILES,PrP 5UTR inh,PfHsp40 rescue,BJeLR viability,PriA SSB inh,Yp Topo-I inh,PrPC surface inh
COc1ccc(-c2noc(CSc3nc(-c4ccccn4)cc(=O)[nH]3)n2)c(OC)c1,.,.,.,2,.,.
O=C(NCCCn1ccnc1)Nc1cccc(I)c1,.,.,.,27,.,.
CO[C@@H](CNC(=O)Nc1ccc(C)c(C)c1)c1ccccc1Cl,.,.,.,-11,.,.
COc1ccccc1-c1ccc(=O)n(CC(=O)N2CCN(C(c3ccccc3)c3ccccc3)CC2)n1,.,.,.,-11,.,.
Cc1cc(NC(=O)C2CCN(S(=O)(=O)c3ccc(Cl)s3)CC2)n(C(C)C)n1,.,.,.,-16,.,.
CC(C)(c1cc(Br)c(O)c(Br)c1)c1cc(Br)c(O)c(Br)c1,0,331*,.,-7,7,-3
CN(C)CCCNC(=O)c1cc(C(=O)c2ccccc2)c[nH]1,-8,-1,-26,5,2,-5
Cc1c(C(=O)NCCSCc2cccc(C(F)(F)F)c2)cnn1-c1ccc(Cl)cc1,-6,315*,5,0,25,14
Cc1nc2ccccn2c(=O)c1NC(=O)c1cccc(C(F)(F)F)c1,.,.,.,-8,.,.
Clc1cc2c(c3ncccc13)OCN(Cc1cccnc1)C2,.,.,.,101*,.,.
O=C(CCN1C(=O)/C(=C/c2cccc(Cl)c2)SC1=S)NC(CO)Cc1ccccc1 (stereo not given),.,.,.,7,.,.
O=C(Nc1ccc(N2CCCS2(=O)=O)cc1)c1ccc2ccccc2c1,.,.,.,-2,.,.
CCCc1cnc2c(c1SCC(=O)NCc1ccc3c(c1)OCO3)c(=O)n(C)c(=O)n2C,.,.,.,16,.,.
O=[N+]([O-])c1ccc(C=NNc2ccnc3cc(Cl)ccc23)o1,.,.,.,59*,.,.
Cc1csc(NC(=O)CSc2nnc(CNC(=O)c3ccc(S(=O)(=O)N(C)C)cc3)o2)n1,.,.,.,-9,.,.
CCn1nc(C(=O)Nc2ccccc2)cc1C,.,.,.,-14,.,.
CCN(CC)c1ncnc2scc(C3COc4ccccc4O3)c12 (stereo not given),-26,5,-13,-1,53*,3
CCCCC(=O)Nc1nc(-c2ccccn2)cs1,.,.,.,50*,.,.
Cc1oc(-c2cccc(Cl)c2)nc1CSc1nc2ccccc2c(=O)n1C,.,.,.,0,.,.
O=C1OC(Nc2cc(Br)cc3cccnc23)c2ccccc21 (stereo not given),-28,3,4,74*,-1,-20
O=C(Nc1ccccc1-c1nc2ccccc2s1)c1cccc(C(=O)Nc2ccccc2-c2nc3ccccc3s2)n1,.,.,.,-11,.,.
CN(c1ccccc1)c1nc(N2CCCC2)nc(-n2ccnc2)n1,3,393*,4,10,28,5
CC1CC(C)CN(S(=O)(=O)c2ccc(C(=O)NCCCn3ccnc3)cc2)C1 (stereo not given),2,1,109*,-4,6,.
O=C(Nc1ccc(N2CCCC2)c(Cl)c1)c1ccc([N+](=O)[O-])o1,-43,4,.,45*,0,20
Cc1nc(N2CCN(C(=O)CCn3cnc4ccccc4c3=O)CC2)cc(C(F)(F)F)n1,.,.,.,-11,.,.

# Source: PubChem
